PNC inhibitor: perinucleolar compartment assembly inhibition; activity change (PNC), negative = inhibition, % at 10 µM; hit rate 3.1% among 140,000; AID 2417; PC3M PTB-GFP, PNC prevalence imaging, 16 h; active compounds read low;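 active means readout at or below -70, meaning at least 70% loss of cells showing the perinucleolar compartment, a nuclear body marking cancer cells; inconclusive means readout between -30 and a set limit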;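 further: plate controls were DMSO wells for no effect and camptothecin positive control wells for full effect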
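Read-out is percentage of cells bearing a perinucleolar compartment, from automated 20x imaging of fixed, Hoechst-stained PC3M PTB-GFP cells. Cells were seeded 4 h, then exposed 16 h to compound (23 nl of library stock) in duplicate plates.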
Tau fluor counter: counter-screen for tau fibril formation inhibitors; tau K18 P301L Alexa594 fluorescence, heparin fibrillization; Potency, µM (doses to about 57.7 µM), without a hit: at the top dose activity change, negative = decrease; hit rate 0.93% among 280,000; AID 1463; further: potency means the concentration at half of the fitted maximal effect; nearly all actives have a fitted effect of over 55% in size
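Human K18 P301L tau (15 uM unlabeled plus 0.24 uM Alexa 594-labeled, final) in 100 mM sodium acetate pH 7 was mixed with compound and 20 uM heparin and incubated 6 hr at 37 C.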
TRb SRC2 PPI: TRbeta-SRC2 interaction inhibition | P10828 | TRbeta-SRC2 peptide binding, fluorescence polarization; receptor liganded with 1 µM T3 | Potency, µM (series often up to 106 µM), without a hit: at the highest dose activity change, negative = inhibition, most hits filed as inhibitors | hit rate 0.065% among 280,000 | AID 1469;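 further: potency means the concentration at half of the fitted maximal effect; plate controls were bound peptide for no effect and peptide without receptor for full effect; nearly all actives have a fitted effect of over 50% in size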
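Human TRb LBD (0.6 uM) plus Texas Red-labeled SRC2 peptide (20 nM), 1uM T3, 5% DMSO, 5 hr at ambient temperature. Decreased polarization (555/632 nm) flags inhibition; data normalized to free and bound peptide controls.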
Tau fibril ThT: tau fibrillization inhibition (ThT binding); Potency, µM (titrated, usually from 57.4 µM), inactives show at the highest dose activity, negative = inhibition, most hits filed as inhibitors; hit rate 2.1% among 270,000; P10636; recombinant tau K18 P301L (four-repeat tau fragment), heparin-induced fibrillization, ThT fluorescence; further: potency means the concentration at half of the fitted maximal effect; nearly all actives have a fitted effect of over 55% in size
Target sequence (P10636 561-689 P618L limits assumed): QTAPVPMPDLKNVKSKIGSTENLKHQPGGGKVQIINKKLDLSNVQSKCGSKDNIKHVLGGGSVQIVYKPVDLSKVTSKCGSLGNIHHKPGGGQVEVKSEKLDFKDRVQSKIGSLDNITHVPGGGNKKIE
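K18 P301L tau (15 uM + 0.24 uM Alexa 594-tagged), heparin 20 uM, NaOAc pH 7, 6 h 37 C; ThT 30 uM, 1 h RT, ex 450/em 510 nm.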
Tau FP inhib: blocks human tau fibril formation measured by polarization; K18 P301L tau heparin fibrillization, Alexa594 FP, 6 h; Potency, µM (series often up to 57.7 µM), without a hit: at the highest dose activity, negative = inhibition, most hits filed as inhibitors; hit rate 0.39% among 280,000; further: potency means the concentration at half of the fitted maximal effect; nearly all actives have a fitted effect of over 55% in size
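K18 P301L tau (15 uM unlabeled/0.24 uM Alexa 594-labeled, final) + compound + heparin 20 uM final; 100 mM NaOAc pH 7; 6 hr 37 C; ThT 30 uM final added, 1 hr RT; FP ex 555/em 632 nm.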
TR SRC2 fluor cs: Texas Red fluorescence interference in TRb-SRC2 counter-screen; TRb/SRC2 Texas Red total fluorescence interference; AID 1479; hit rate 0.29% among 280,000; Potency, µM (series often up to 106 µM), for the others: at the top dose fluorescence change, negative = quenching; active means well fitted curve in either direction with a large enough effect; inconclusive means small, poorly fitted or top-dose-only effect; further: potency means the concentration at half of the fitted maximal effect
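Human TRb ligand-binding domain at 0.6 uM with 20 nM Texas Red SRC2 peptide in Tris buffer containing 1 uM T3 and 5% DMSO, incubated with compound 5 h at ambient temperature. Total fluorescence (555/632 nm) calculated as parallel + 2 × perpendicular.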
An asterisk follows results filed as active; u = inconclusive; x = no result given; [ ] = remark or other dose. The list is not random: actives were taken first. Their share in the collection is about 4.6%. Unless noted, the call rests on the fitted dose curve; in most records, active means well fitted curve in the direction sought with a large enough effect; inconclusive means small, poorly fitted or top-dose-only effect, or another doubt; inactive means no such curve, though single readings can be large; an effect the other way counts as inactive or inconclusive. Unless noted, on the % scale 0 is the no-effect control and ±100 the full control effect.

SMILES	PNC inhibitor	Tau fluor counter	TRb SRC2 PPI	Tau fibril ThT	Tau FP inhib	TR SRC2 fluor cs
COc1ccccc1OCCn1cc(C#N)c2ccccc21	-119*	-22%	-12%	-4%	u	-4%
O=C(CN(C(=O)c1ccco1)c1cccc(F)c1)NCc1ccc(F)cc1	23	-10%	-17%	-7%	-4%	-4%
COc1cc(/C=C2/SC(=S)N(CC3CCCO3)C2=O)ccc1O (stereo not given)	-16	11µM*[quencher]	28%	14µM*	11%	14%
CC1CCN(S(=O)(=O)c2ccc3nc(Nc4cccc(F)c4)ccc3c2)CC1	x	u	9%	21%	13µM*	-1%
CC1(C)CC(=O)c2cn3nc(C(F)(F)F)nc3nc2C1	u	0%	-26%	3%	1%	0%
CCN(CC)CCCNC(=S)N1CCn2c(nc3ccccc32)C1	-116*	-6%	7%	-6%	-4%	-1%
Cc1c(C(=O)Nc2ccccc2N2CCOCC2)sc2nc3n(c(=O)c12)CCC3	-127*	1%	1%	-8%	7%	-4%
CCCN1CNC(=S)N(c2cc(C)ccc2C)C1	-100*	-1%	0%	-1%	0%	-6%
Cc1ccc2nc(C)c(C(=O)N/N=C/c3ccc(N4CCOCC4)cc3)cc2c1	14	-5%	-5%	u	3%	-4%
O=C1C2C3C=CC(C3)C2C(=O)N1CCc1ccccc1 (stereo not given)	13	-5%	9%	-16%	6%	-2%
COc1ccc(S(=O)(=O)Nc2ccccc2C(=O)NC(C)C)cc1OC	-124*	4%	-8%	3%	-1%	-1%
COc1cccc(Cn2cc(C(=O)c3ccccc3)c(=O)c3cc4c(cc32)OCO4)c1	x	5%	2%	2%	1%	-6%
O=S(c1cc(Cl)cc(Cl)c1O)c1cc(Cl)cc(Cl)c1O	x	x	13%	x	x	-1%
CCCc1n[nH]c(=O)[nH]1	38	0%	-8%	-8%	2%	0%
Cc1cc2ccccn2c1C(=O)c1ccc(NN)c([N+](=O)[O-])c1	x	u	2%	10µM*	4%	-3%
CSc1ccc(N=Nc2c(C)[nH]n(C)c2=O)cc1	x	-8%	-3%	8.9µM*	-2%	0%
CC1=C(C#N)c2nc(N)c(C#N)c(C)c2/C1=C\c1ccc(C)cc1	0	u	-19%	18µM*	u	30%
CC(C)(C)NC(=O)CN(Cc1cccs1)C(=O)C1COc2ccccc2O1 (stereo not given)	49	-5%	-2%	-7%	-3%	-2%
CCOc1cc(/C=C2\C(=O)N(Cc3ccco3)C(C)=C2C(=O)OC)ccc1O	x	u	-10%	28µM*	u	1%
CCn1nc(C)c(CCN(C)C(=O)Nc2cc(Cl)c(OC)cc2OC)c1C	x	0%	-3%	-10%	-1%	-1%
COC1(OC)N=C(N)C2(C#N)C(c3ccc(C)cc3)C12C#N (stereo not given)	102	-9%	3%	-13%	-6%	1%
CCOC(=O)CC1C(=O)NCCN1C(=O)Nc1ccccc1 (stereo not given)	6	3%	-6%	0%	1%	0%
O=C(Nc1nnc(S(=O)(=O)N2CCCCCC2)s1)c1ccccc1	x	u	-11%	14µM*	1%	u
O=C(Nc1ccc(Nc2ccccc2)cc1)C(Cl)(Cl)Cl	19	7.9µM*[quencher]	-11%	u	7%	-2%
O=C1CN(c2ccc(Br)cc2)C(=O)N1CC(=O)N1CCCc2ccccc21	1	-17%	1%	u	-1%	-1%

Screens (PubChem)
